Measurements taken from PubChem BioAssay AID463173 (ICCB-Longwood Screening Facility, Harvard Medical School, 2010).
Screen size: about 52,000 compounds; about 4,300 (8.3%) were called active. For the sample, actives were picked, then their nearest neighbours and some compounds at random. Values without a mark were called inactive. Cut-off read from the data, not from the text of the source: active = survival mostly below about 52% (no sharp cut-off); inactive = mostly above about 56%.

Tested on: DeltatarO mutant
Assay: growth inhibition of S. aureus wild type versus tarO mutant, primary screen, teichoic acid synthesis inhibitors, RN4220, OD600 (AID 463173)
Details: OD600, 18 h, stronger effect = lower value, screened at 18.75 µg/mL (by protocol)

| SMILES | survival |
| --- | --- |
| COc1ccc(NC(=O)c2sc3nc4c(cc3c2N)CCCCCC4)c(OC)c1 | 62% |
| CCN(C(=O)CN(C)S(=O)(=O)c1ccc2c(c1)c(=O)n(C)c(=O)n2C)c1ccc(OC)cc1 | 90% |
| COc1cccc(CNCCSc2nnnn2C)c1OCc1ccccc1 | 79% |
| CCc1nn(CCCC(=O)NCc2ccc(OC(C)C)cc2)c(=O)c2cc3occc3n12 | 77% |
| CC(=O)c1ccc(NC(=O)CCCc2nc(-c3cccc(C)c3)no2)cc1 | 69% |
| Cc1ccc(NC(=O)Cn2c(=O)n(Cc3ccc(C(=O)NCc4ccc5c(c4)OCO5)cc3)c(=O)c3ccccc32)cc1 | 102% |
| COc1ccc(Nc2cc(C)c3cc(NC(=O)c4cc(OC)cc(OC)c4)ccc3n2)cc1 | 94% |
| O=C(NCc1ccco1)c1ccc2c(c1)N(Cc1ccc(Cl)cc1)C(=O)c1ccccc1S2(=O)=O | 89% |
| COC(=O)Cn1c(SCCOc2ccccc2OC)nc2ccccc21 | 51% |
| COc1ccc(-c2nsc(NC(=O)c3oc4cc(C)c(C)cc4c3C)n2)cc1 | 67% |
| COc1ccc2cc(CN(Cc3nnnn3Cc3ccccc3)C3CCCC3)c(=O)[nH]c2c1 | 96% |
| O=C(CC(c1cccs1)N1Cc2ccccc2C1=O)Nc1ccc(Cl)cc1 (configuration not stated) | 131% |
| CCC(=O)N1c2ccc(S(=O)(=O)NCCc3ccccc3)cc2CC1C (configuration not stated) | 77% |
| Cc1cc(Br)ccc1NC(=O)c1ccc(NS(=O)(=O)c2c(C)noc2C)cc1 | 59% |
| Cc1ccc2c(CC(=O)Nc3c(C(=O)c4ccc(C)c(F)c4)oc4ccccc34)coc2c1 | 96% |
| CCOC(=O)c1[nH]c(C)c(C(=O)NCc2ccc(F)cc2)c1C | 79% |
| CC1=C(c2ccc(C(C)C)cc2)S(=O)(=O)N=C1N1CCC(C(=O)NCc2ccccc2)CC1 | -1% (active) |
| CCCOc1cccc(C(=O)Nc2cccc(NC(=O)c3ccc(Cl)cc3Cl)c2)c1 | 88% |
| Cc1ccc(CNC(=O)CN2CCN(Cc3ccc(F)cc3Cl)C2=O)cc1 | 79% |
| Cc1cccc(C(CC(=O)NCC2(c3ccccc3)CCCC2)c2ccccc2)c1O (configuration not stated) | 38% (active) |
| COCCCNC(=O)c1nn(-c2ccc(C)cc2)nc1CO | 82% |
| O=C(NCc1ccc(Cl)cc1)C1CCCN(C(=O)c2cnn(-c3ccc(F)cc3)c2-n2cccc2)C1 (configuration not stated) | 73% |
| CCCN1C2CCCC1CC(NC(=O)NC1CCCCC1)C2 (configuration not stated) | 59% |

| SMILES | survival |
| --- | --- |
| Cc1cc(C)cc(NC(=O)Cn2nnc(C(=O)NCc3ccccc3Cl)c2N)c1 | 72% |
| Cc1cc(Sc2ccc(Cl)cc2)nc2ccccc12 | 45% |
| COC(=O)c1c(Oc2ccc(OC)cc2)nnc(-c2ccccc2)c1-c1ccccc1 | 101% |
| Cc1nnc(SCC(=O)O)o1 | 75% |
| CCCc1nn2c(=O)cc(COC(=O)c3cccc(NC(=O)CCc4ccccc4)c3)nc2s1 | 131% |
| COc1ccc(CNC(=O)c2cc(=O)c3cc(C)ccc3o2)cc1 | 45% (active) |
| Cc1cc(C)c2oc(-c3ccc(NC(=O)COc4ccccc4C)cc3)nc2c1 | 67% |
| Cc1ccc(CCNC(=O)c2c(C)oc3ncn(CC(C)C)c(=O)c23)cc1 | 119% |
| CCc1cccc(C)c1NC(=O)CCn1c(=O)c2cccn2c2ccccc21 | 58% |
| Cc1ccc2nc(-c3cccs3)c(Nc3c(C)cccc3C)n2c1 | 35% (active) |
| CCCn1c(=NC(=O)c2cc3ccccc3o2)c(C(=O)OCC)cc2c(=O)n3ccccc3nc21 | 27% (active) |
| C/C(=N\NC(N)N)C1CCCCCCCCCCC1 | 0% (active) |
| CCOC(=O)c1sc2nc(C)n(CC(=O)Nc3cccc(Cl)c3)c(=O)c2c1C | 71% |
| CCOc1ccc(-c2nnn(CC(=O)NC3CCCCC3)n2)cc1 | 75% |
| COc1ccc2nc(N3CCN(C(=O)c4ccco4)CC3)sc2c1 | 88% |
| CC(=O)N1CCCc2cc(S(=O)(=O)N3CCCCC3)ccc21 | 47% (active) |
| CC1CCc2onc(C(=O)N3CCN(c4ccccc4)CC3)c2C1 (configuration not stated) | 117% |
| O=c1c2sc3ccccc3c2n(Cc2cccc(Cl)c2)c(=O)n1Cc1ccccc1 | 66% |
| COc1cc(OC)cc(C(=O)Nc2c(C(=O)Nc3ccc(F)cc3)oc3ccccc23)c1 | 62% |
| O=C(Nc1c(C(=O)N2CCN(c3ccc(F)cc3)CC2)oc2ccccc12)c1ccco1 | 74% |
| O=C(COCc1cc(-c2ccc3c(c2)OCO3)on1)NCc1ccccc1Cl | 70% |
| O=S(=O)(Nc1ccccn1)c1cccs1 | 83% |
| CC(=O)Nc1ccc(NC(=O)c2cc(CN3CCCC3)on2)cc1 | 96% |

| SMILES | survival |
| --- | --- |
| CCn1cc(C(=O)NCCc2ccc(Cl)cc2)c(=O)c2cc(S(=O)(=O)N3CCc4ccccc4C3)ccc21 | 54% (active) |
| Cc1cc(S(=O)(=O)n2ccnc2C(C)C)cc([N+](=O)[O-])c1C | 57% |
| CCn1c(=O)c2cc(C(=O)NCCCN(C)Cc3ccccc3)sc2c2ccccc21 | 106% |
| CC(C)(C)n1cnc2cc(N=Cc3ccccc3O)ccc21 | 81% |
| FC(F)(F)c1cccc(N2CCN(c3ncnc4c3nc3n4CCCC3)CC2)c1 | 95% |
| CCc1ccc(S(=O)(=O)c2nnn3c2nc(NCc2cccc(OC)c2)c2cc(Cl)ccc23)cc1 | 105% |
| CCN(CC)C(=O)Cn1c(=O)n(-c2ccc(Cl)c(Cl)c2)c(=O)c2c(C)c(C(=O)N(CC)CC)sc21 | 83% |
| COc1cccc(CNC(=O)CCS(=O)(=O)c2ccc3c(c2)CC(C)N3C(=O)C2CC2)c1 (configuration not stated) | 20% (active) |
| Cc1ccc(NC(=O)Cn2c(=O)n(CCCCC(=O)NCCc3ccccc3)c(=O)c3ccccc32)c(C)c1 | 84% |
| Cc1ccc2cccc(NC(=O)COc3ccccc3[N+](=O)[O-])c2n1 | 75% |
| COc1ccc(-n2c(-c3ccco3)nc3c(cnn3-c3ccc(C)cc3)c2=O)cc1 | 73% |
| Cc1cc(F)ccc1NC(=O)CCSc1nc(-c2ccco2)cc(C(F)(F)F)n1 | 45% |
| COc1ccc(-c2nc3ccccc3n2Cc2ccccc2)cc1 | -1% (active) |
| Cc1ccc2c(=O)cc(C(=O)Nc3sc4c(c3C(=O)NCc3ccco3)CCC4)oc2c1 | 78% |
| Cc1c(NC(=O)Cc2ccc(Cl)cc2)cccc1-c1nc2cccnc2s1 | 114% |
| COc1cc(OC)c(N(C)C(=O)Cn2ncc3c([nH]c4ccccc43)c2=O)cc1Cl | 91% |
| Cc1ccc(Cn2nnc3c(=O)[nH]c(C4CCN(S(=O)(=O)/C=C/c5ccccc5)CC4)nc32)cc1 | 89% |
| CCn1c2c(c(=O)n3ncc(C(=O)Nc4ccc(F)c(Cl)c4)c13)CN(Cc1ccc(OC)cc1)CC2 | 17% (active) |
| Cc1cc2nc(-c3cccc(NC(=O)COc4ccc(Cl)c(C)c4)c3)oc2cc1C | 64% |
| CCN(C(=O)c1cn(CC)c(=O)c2cc(OC)c(OC)cc12)c1ccc(C)c(C)c1 | 169% |
| CCn1c(=O)cc(SCC(=O)NCc2cccc(Cl)c2)c2ccccc21 | 38% (active) |
| CCCCn1cc2c(c1-c1ccc(Br)cc1)c(=O)n(C)c(=O)n2C | 58% |
| COc1ccc(OCCn2c(NC(=O)c3ccc(OC)cc3)nc3ccccc32)cc1 | -2% (active) |

| SMILES | survival |
| --- | --- |
| Cc1ccc(CN2CCCn3nc(C(=O)NC(C)C)cc3C2=O)cc1 | 0% (active) |
| Cc1nc(SCCOc2ccccc2F)[nH]c(=O)c1Cc1ccccc1 | 75% |
| Cc1nnc(N2CCN(C(=O)NC(C)C)CC2)c2nn(-c3ccccc3)c(C)c12 | 72% |
| Cc1ccc2nc(NN)nc(-c3ccccc3)c2c1 | 98% |
| N#Cc1nc(/C=C/c2ccc(F)cc2)oc1N1CCN(c2ccccc2)CC1 | 73% |
| COC(=O)c1ccc([C@H]2Nc3ccc(S(=O)(=O)Nc4ccc(F)cc4)cc3[C@H]3C=CC[C@H]32)cc1 | 53% (active) |
| CCn1c(CN2CCCCC2)nc2cc(NC(=O)c3cc(OC)c(OC)c(OC)c3)ccc21 | 87% |
| COc1ccc(OC)c(NC(=O)c2ccc3c(SCC(=O)O)c4c(nc3c2)CCCC4)c1 | 64% |
| CCn1cc(C(=O)O)c(=O)c2cc(F)c(N3CCN(C(=O)c4ccccc4F)CC3)cc21 | 3% (active) |
| O=C(NCCSc1c(-c2ccc(Cl)cc2)[nH]c2ccccc12)c1ccc(S(=O)(=O)N2CCOCC2)cc1 | 68% |
| Cc1ccc(-c2cn3ccc(C)cc3n2)cc1 | 22% (active) |
| O=C(c1ccccc1F)N1c2nc(-c3ccco3)nn2C2(CCCCC2)[C@@H]2CCCC[C@@H]21 | 69% |
| Cc1ccc(C)c(CNC(=O)c2ccc3c(c2)nc2n3CCC(C)C2)c1 (configuration not stated) | 91% |
| COc1ccc(NC(=O)c2sc3nc4n(c(=O)c3c2C)CCC4)cc1Cl | 108% |
| CCC(C#CCN1CCCCC1)(CC)OC(C)=O | 98% |
| CCCOC(=O)c1ccc(Nc2c(C(=O)OCC)cnc3c(C)cc(Cl)cc23)cc1 | 11% (active) |
| CCOc1ccc(CNC(=O)c2cc3ccccn3n2)cc1 | 52% (active) |
| Cc1cc(C)nc(NCC(C)c2ccccc2)n1 (configuration not stated) | 81% |
| CCOc1ccc(/C=C/c2nc(C#N)c(NC(C)CC)o2)cc1 (configuration not stated) | 68% |
| CCC(Sc1nc2ccncc2[nH]1)C(=O)Nc1cc(C)ccc1C (configuration not stated) | 132% |
| O=C(Nc1ccc(F)c(Cl)c1)c1ccc2c(Cl)c3c(nc2c1)CCCC3 | 118% |
| Cc1nc2c3ccccc3nc(NNC(=O)CCC(=O)N3CCN(c4cc(Cl)ccc4C)CC3)n2n1 | 55% (active) |
| O=C(CN1CCN(c2ccccn2)CC1)N(c1ccccc1)c1ccc2ccccc2c1 | 59% |
